From PubChem
FAK blocker: inhibitors of human focal adhesion kinase. biochemical FAK kinase activity assay. AID 727. 0.84% of 97,000 active. inhibition, %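 (tested at 7 µM)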. Q05397; in the data active = inhibition above about 19%;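 note: 0% = DMSO and 100% = reference compound high control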
MRP reversal: reverses drug resistance mediated by MRP; H69AR cells + 2 uM doxorubicin, CellTiter-Glo, 72 h; differential viability (reversal), % at 10 µM; 0.04% of 85,000 active; AID 602;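 active = viability drop by adding the cancer drug above about 55%, with treated viability meeting a 40% cutoff, limit read from the data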;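 note: viability without doxorubicin minus viability with 2 µM doxorubicin for each compound; larger differential means the compound sensitizes cells more to doxorubicin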
Mac1 fbg inh: blocks human CD11b/CD18 adhesion to fibrinogen; P05107+P11215; 0.54% of 93,000 active; inhibition, % at 10 µM; K562 CD11b/CD18 adhesion to fibrinogen, ATPlite luminescence; Mn2+ added to activate the integrin;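 active = primary inhibition of 50% or more at 10 µM, then 40% or more on retest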
Mac1 fbg enh: CD11b/CD18-fibrinogen binding enhancement; AID 1499; K562 CD11b/CD18 adhesion to fibrinogen, ATPlite luminescence; 0.07% of 93,000 active; activation, % at 10 µM; P05107+P11215;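 active = 10 µM primary screen giving 50% or more activity, confirmed by 40% or more on retest at that dose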
MRP1 act: activators of MRP-1 | H69AR cells + doxorubicin, viability rescue, CellTiter-Glo | viability increase, % at 10 µM | 0.61% of 140,000 active;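 active = viability gain under doxorubicin at or above a set limit, the compound median plus 3 SD, cut at about 4.7% in these data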;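 note: MRP-1 overexpressing cells given doxorubicin 25 µM after compound pretreatment; 18-22 h compound pretreatment then 72 h with doxorubicin before readout; 0% = doxorubicin-only wells and 100% = vehicle-treated cells without doxorubicin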
Phagocytosis inh: inhibitors of macrophage phagocytosis | AID 1029 | inhibition, % at 5 µM | J774A.1 macrophage IgG-bead phagocytosis, imaging | 0.07% of 110,000 active;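 active = inhibition above the mean of the plate negative controls plus 5 SD, cut at about 13% in these data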;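 note: phagocytic index as fraction of beads internalized from green versus red external bead signal; plate controls were DMSO negative control for no effect and cytochalasin-D positive control for full effect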
* marks the source's active call; other numbers are inactive results; [ ] = remark or other dose. The list is not random: actives were taken first. Their share in the collection is about 1.5%.

What do the screens show for `CC(=O)[C@@H]1[C@@H]2C(=O)N(c3ccc(F)c(Cl)c3)C(=O)[C@@H]2C2c3ccccc3C=CN21` (some centres undefined)?
MRP1 act: -3

Results for Cc1cc(C)cc(-n2c(C)cc(/C=C3\C(=N)N4N=C(CC(C)C)SC4=NC3=O)c2C)c1 ?
MRP1 act: 4.7*; Phagocytosis inh: -7

What do the screens show for `O=C(O)C(Cc1ccccc1)N1C(=O)/C(=C/c2cccc3ccccc23)SC1=S` (centres undefined)?
FAK blocker: 15; Mac1 fbg inh: 91*; Mac1 fbg enh: -5; MRP1 act: -1; Phagocytosis inh: 0

What do the screens show for `CCc1cc(C(=O)COc2ccccc2F)c(O)cc1O`?
FAK blocker: 2; MRP reversal: 7; Mac1 fbg inh: 84*; Mac1 fbg enh: -8; MRP1 act: -1; Phagocytosis inh: -5

Results for CC1CCN(C(=O)CN(c2ccc(Cl)c(C(F)(F)F)c2)S(C)(=O)=O)CC1 ?
FAK blocker: -2; MRP reversal: 5; Mac1 fbg inh: -25; Mac1 fbg enh: -2; MRP1 act: -3; Phagocytosis inh: 155*

Results for CCCc1cc(C(=O)Cc2ccc(F)cc2)c(O)cc1O ?
FAK blocker: 0; MRP reversal: -10; Mac1 fbg inh: 95*; Mac1 fbg enh: -5; MRP1 act: 1; Phagocytosis inh: 1

What do the screens show for `Cc1oc(-c2ccc(Cl)cc2)nc1CN1CCCC(C(=O)N2CCN(C(=O)c3ccco3)CC2)C1` (centres undefined)?
FAK blocker: 2; MRP reversal: 1; Mac1 fbg inh: 64*; Mac1 fbg enh: -5; MRP1 act: -2; Phagocytosis inh: 0

How did CCCCNC(=O)c1cn(-c2ccc(OCC)cc2)c(=O)c2cc(OC)c(OC)cc12 do in these assays?
FAK blocker: 0; MRP reversal: 8; Mac1 fbg inh: 0; Mac1 fbg enh: 0; MRP1 act: -1; Phagocytosis inh: 1

How did COc1ccc(-c2cnnn2-c2ccc(NC(=O)c3ccc(S(=O)(=O)N4CCCCC4)cc3)cc2)cc1 do in these assays?
MRP1 act: -4; Phagocytosis inh: -2

Results for Cn1c(N)c(C(=O)COC(=O)CSc2ccc(Cl)cc2)c(=O)n(C)c1=O ?
MRP1 act: 0; Phagocytosis inh: 4

What do the screens show for `CC(NC(=O)COC(=O)Cc1ccsc1)c1ccccc1` (centres undefined)?
MRP1 act: 1; Phagocytosis inh: 6

How did CS(=O)(=O)CCC(C(=O)OCC(=O)c1ccc(Cl)cc1)N1C(=O)c2ccccc2C1=O (centres undefined) do in these assays?
MRP1 act: -2; Phagocytosis inh: -6

What do the screens show for `O=C(NCc1ccco1)c1ccccc1NS(=O)(=O)c1ccc(Cl)s1`?
FAK blocker: 0; MRP reversal: 0; Mac1 fbg inh: 98*; Mac1 fbg enh: -8; MRP1 act: -1; Phagocytosis inh: 0

What do the screens show for `Cc1cc(SCC(=O)NCCC2=CCCCC2)nc2ccccc12`?
MRP1 act: -2; Phagocytosis inh: -3

What do the screens show for `O=C(NC(=S)Nc1nc(-c2ccccc2)cs1)c1cccs1`?
MRP1 act: -1; Phagocytosis inh: 4

Results for O=C(CN1CCC(c2nc3ccccc3s2)CC1)NCc1cccs1 ?
FAK blocker: 1; MRP reversal: -9; Mac1 fbg inh: 100*; Mac1 fbg enh: -8; MRP1 act: -1; Phagocytosis inh: 2

How did CCC1(C)Cc2c(sc3nnn(Cc4ccccc4Cl)c(=O)c23)CO1 (centres undefined) do in these assays?
FAK blocker: 3; MRP1 act: 8.0*

What do the screens show for `O=C(Cc1cccs1)Nc1nnc(Cc2ccccc2)s1`?
FAK blocker: 29*; MRP reversal: 1; MRP1 act: 0

How did COc1ccc(OCc2cccc(C(=O)Nn3cc([N+](=O)[O-])cn3)c2)cc1 do in these assays?
FAK blocker: -4; MRP reversal: -9; MRP1 act: -3

How did CCN(CC)CCOc1nc(C)nc2c1oc1ccccc12 do in these assays?
FAK blocker: -3; MRP reversal: -6; Mac1 fbg inh: -9; Mac1 fbg enh: -3; MRP1 act: -1; Phagocytosis inh: -1

What do the screens show for `O=c1c2ccccc2nc(N/N=C/c2ccc(O)cc2)n1O`?
FAK blocker: -4; Mac1 fbg inh: 50; Mac1 fbg enh: -8; MRP1 act: 0; Phagocytosis inh: 0

What do the screens show for `COc1cc(/C=N/NC(=S)Nc2cccc(C(=O)O)c2)cc(OC)c1OC`?
Mac1 fbg inh: -19; Mac1 fbg enh: 1; MRP1 act: 4.8*

How did COCCOC(=O)C1=C(C)NC(=O)NC1c1c(F)cccc1Cl (centres undefined) do in these assays?
FAK blocker: 8; MRP reversal: -10; Mac1 fbg inh: 0; Mac1 fbg enh: 0; MRP1 act: -2; Phagocytosis inh: -1

What do the screens show for `COc1cccc(C2CC(=O)Nc3cc(OC)c(OC)c(OC)c32)c1OC` (centres undefined)?
FAK blocker: -1; MRP reversal: 10; Mac1 fbg inh: -28; Mac1 fbg enh: -2; MRP1 act: -5; Phagocytosis inh: 44*[artifact]

What do the screens show for `COC(=O)c1c(NC(=S)Nc2ccc(F)cc2[N+](=O)[O-])sc2c1CCCCC2`?
Mac1 fbg inh: 86*; Mac1 fbg enh: -5; MRP1 act: -2; Phagocytosis inh: -13

How did COc1ccc(OC)c(CCNC(=O)CS(=O)(=O)Cc2nc(-c3ccccc3C)oc2C)c1 do in these assays?
FAK blocker: 13; MRP reversal: -13; Mac1 fbg inh: 2; Mac1 fbg enh: -2; MRP1 act: -1; Phagocytosis inh: 0

Results for Cc1ccc(S(=O)(=O)N/N=c2\oc3ccccc3cc2C(=O)Nc2cccc(C)c2)cc1 ?
MRP1 act: -3; Phagocytosis inh: 1

Results for CC[n+]1c(/C=C2\C=C(C)CC(C)C2)sc2ccccc21 (centres undefined) ?
FAK blocker: 1; Mac1 fbg inh: 59*; Mac1 fbg enh: -6; MRP1 act: -4; Phagocytosis inh: -1

Results for COc1ccc2cc3cc(C(=O)Nc4cc(OC)c(OC)c(OC)c4)oc3nc2c1 ?
FAK blocker: 0; MRP reversal: 6; Mac1 fbg inh: 8; Mac1 fbg enh: 9; MRP1 act: -2; Phagocytosis inh: 3

What do the screens show for `O=c1ccc(Oc2nc(N3CCCCC3)nc(N3CCCCC3)n2)n[nH]1`?
FAK blocker: -5; MRP reversal: 9; Mac1 fbg inh: -9; Mac1 fbg enh: 0; MRP1 act: -3; Phagocytosis inh: -1

How did CC(C)n1c(=S)[nH]c2c1c(=O)[nH]c(=O)n2C do in these assays?
FAK blocker: -3; Mac1 fbg inh: 13; Mac1 fbg enh: 16; MRP1 act: 1

What do the screens show for `Cn1nnc(NCc2cc(Br)ccc2OCc2cccs2)n1`?
FAK blocker: 0; MRP reversal: 6; Mac1 fbg inh: -14; Mac1 fbg enh: 4; MRP1 act: -1; Phagocytosis inh: 0

How did O=C1c2cccc(OCc3ccc(F)cc3)c2CCN1Cc1ccccc1 do in these assays?
Mac1 fbg inh: 101; Mac1 fbg enh: -18; MRP1 act: 1; Phagocytosis inh: 2
